This passage reports growth results from PubChem BioAssay (NCI).

About 83,000 compounds went through this panel and 20% of them were active in at least one assay; those are over-represented in the sample as a whole.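 Cells were grown in 96-well plates and exposed to the test compound at a single concentration for 48 hours; results are reported as percent growth, with values below 10 considered active.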 Values without a mark were called inactive. The source made the active and inactive calls.

One experiment deals with OVCAR-3 ovarian. Nature of the experiment: NCI-60 one-dose screen, 48 h (100 = growth as untreated, 0 = no growth, -100 = all killed). The following applies: 10 µM.
Consider `COc1ccc2[nH]c(=O)c(CSc3nccc(-c4ccc(Cl)cc4)n3)cc2c1`, for which the growth is 44.8%. Same read-out and setting: for `O=C1Nc2cc(Cl)ccc2/C1=C/c1ccc(OCc2ccc(Br)cc2F)cc1` the value was -82.1% (active); for `O=C(N/N=C/c1ccc(B(O)O)o1)c1[nH]c2ccc(Br)cc2c1-c1ccccc1`, 14%; for `CCCS(=O)(=O)c1oc(-c2ccc(F)cc2)nc1S(=O)(=O)c1ccc(F)cc1`, -96% (active).

The next experiment deals with HS 578T breast. The experiment is described as above. The following applies: 10 µM.
As to `Nc1nc(-c2ccccc2)cc(-c2cc3ccccc3nc2Cl)n1`, the growth is 82.8%. On the same count and under the same terms, for `O=C(Cn1cc(CSc2nnc3oc4ccccc4n23)nn1)Nc1ccc(Br)cc1` the value was 20.3%; for `O=c1oc2ccc(-c3ccc(F)cc3F)cc2c(=O)n1-c1ccc(F)c(Cl)c1`, -0.875% (active); for `CN1CCN(c2ccc(Nc3nc(NCCCNC(=O)c4ccc(F)cc4)c4sccc4n3)cc2)CC1`, 84.1%.

As to `CO[C@@H]1CSS[C@H]1Cn1nc(-c2ccc(Oc3ccccc3)cc2)c2c(N)ncnc21`, the growth is 72.6%.

In the case of `CC(=O)Nc1ccc(-n2cnc3cc(-c4ccc(O)cc4)ccc32)cc1C`, the growth is 64.6%. Still for that read-out and setting: the figure for `COC(=O)CC1CC1C1Cc2c(nc(N(C)S(C)(=O)=O)nc2C(C)C)-c2ccc(F)cc21` (stereo unspecified) is 84.6%; for `CC(=O)Nc1nc(-c2ccc(N3CCN(C)CC3)c(NS(=O)(=O)c3ccc(C(F)(F)F)cc3)c2)cs1` it is 38.6%. The same measure, in the same setting: the figure for `Cc1ccc(-c2ccc(SCC(=O)Nc3ccc(Cl)c(C(F)(F)F)c3)nn2)cc1` is 15.7%. The same measure, in the same setting: the figure for `c1ccc(C(=C(c2ccc(OCCN3CCCCC3)cc2)c2ccc(OCCN3CCCCC3)cc2)C2CCCC2)cc1` is -9.63% (active); for `O=C(O)CCCCCCCCCCN1C(=O)/C(=C/c2cnc(-c3ccccc3)s2)SC1=S` it is 117%; for `CCN(CC)CCOc1ccc(C(=C(C)c2ccccc2)c2ccc(OCCN(CC)CC)cc2)cc1` it is -8.15% (active). On to `Cc1ccc(C(=O)Nc2ccc(-n3c(C)nc4c(cnn4-c4ccccc4)c3=O)cc2)cc1`, for which the growth is 84.8%.

Consider `COc1ccc2[nH]c(O)c(N=NC(=O)COc3ccc(NC(=O)Nc4ccc(Cl)c(Cl)c4)cc3)c2c1`, for which the growth is -3.4% (active). Same read-out and setting: for `O=C1NC(=NC23CC4CC(CC(C4)C2)C3)N/C1=C\c1ccc2ncccc2n1` the value was -24.3% (active). Same read-out and setting: the figure for `COC(=O)C(Cc1ccc(O)c(O)c1)NC(=O)C(CSC/C=C(\C)CCCC(C)CCCC(C)CCCC(C)C)NC(C)=O` (stereo unspecified) is 25.5%; for `O=C(Nc1ccncc1)c1ccc(-n2c(=O)[nH]c3ccccc3c2=O)cc1` it is 92.4%.

Turning to `CCCCCc1ccc(S(=O)(=O)N(C(C)=O)c2cc(-c3csc(N(C)C(C)=O)n3)ccc2N2CCN(C)CC2)cc1`, the growth is 35.7%. On the same count and under the same terms, the figure for `COc1ccc(-c2ccc(/C=N/NC(=O)c3[nH]c4ccc(Br)cc4c3-c3ccccc3)s2)cc1` is 54%; for `CC(C)CCSc1nc(NC2CC2)c(C#N)c(-c2ccc(C(C)C)cc2)n1` it is 108%. On the same count and under the same terms, the figure for `O=C(Nc1nc2ccc([N+](=O)[O-])cc2s1)Nc1ccccc1I` is 9.12% (active); for `Cc1ccc(CSc2nc(Cl)c(C#N)c(-c3ccc(F)cc3)n2)cc1` it is 86.7%.

Regarding `CCN1CCN(c2ccc(NC(=O)Nc3ccc(-c4cc(C(=O)NC)c5ncccc5n4)cc3)cc2C(F)(F)F)CC1`, the growth is -51.5% (active). Same read-out and setting: the figure for `COc1ccccc1NCc1ccc(CO)n1-c1ccc(C)cc1` is 98%; for `CCCCCCCCCCCCCCCCCCCC(=O)NCCc1c[nH]c2ccc(OC(=O)NOCCOCCOCCOCCOCCOCCOCCOCCOCCOCCOCCOCCOCCOCCOCCOCCOCCOCCOCCOCCOCCOCCOC)cc12` it is -18.9% (active); for `CC(=O)NCC1=C(C)C=C2C(=O)[C@](C)(O)C3(CC3)C(C)=C21` it is -37.4% (active). Take `Cc1cccc2cc(-c3cc(-c4ccccc4)nc(=S)[nH]3)c(Cl)nc12`: the growth is 59.4%. With `CO[C@H]1CSS[C@@H]1Cn1nc(-c2ccc(Oc3ccccc3)cc2)c2c(N)ncnc21`, the growth was 28.4%. On the same count and under the same terms, for `CNC(=O)c1cc(-c2ccc(NC(=O)Nc3ccc(C)cc3)cc2)nc2cccnc12` the value was 106%; for `O=C(Cn1cc(CSc2nnc3oc4ccccc4n23)nn1)Nc1cccc(Cl)c1`, 66.6%. The same measure, in the same setting: the figure for `O=C(Nc1cc(Cl)cc(Cl)c1)Nc1cc(Cl)cc(Cl)c1` is -19.3% (active). Still for that read-out and setting: the figure for `C=CC(=O)Nc1ccc(C(=O)/C=C/c2ccc(N(C)CCF)cc2)c(O)c1` is 19.7%.
